Data as given in the supplement of paper PMC6089552.
The campaign covered roughly 3,200 compounds. About 300 (9.4%) showed activity. Only a selection was taken, and actives are over-represented in it overall.

Tested on: A673/TR/shEF
Assay: cell viability (LOESS-normalised, relative to median of negative controls) (log2 ratio); higher = more viable cells (less compound effect), active = hit call of the paper (over 3 MAD below the median)
Conditions: treatment time: 72 h
How it was run: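 Doxycycline, present or absent from 24 h before compounds, was used to induce EWS-FLI1 shRNA knockdown in A673/TR/shEF Ewing sarcoma cells at 1,500 per well in 384-well plates. Cells then received library compounds at two or more concentrations, or DMSO controls, for three days. Viability was measured by CellTiter-Glo luminescence on an Envision reader, and per-plate LOESS correction, division by the negative-control median and log2 transformation followed.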

[1] = 0.25 µM, library screen: screen1, EWS-FLI1 expression: high (no doxycycline)
[2] = 0.25 µM, library screen: screen1, EWS-FLI1 expression: low (doxycycline-induced shRNA knockdown)
[3] = 2.5 µM, library screen: screen1, EWS-FLI1 expression: high (no doxycycline)
[4] = 2.5 µM, library screen: screen1, EWS-FLI1 expression: low (doxycycline-induced shRNA knockdown)
[5] = 0.25 µM, library screen: screen2, EWS-FLI1 expression: high (no doxycycline)
[6] = 0.25 µM, library screen: screen2, EWS-FLI1 expression: low (doxycycline-induced shRNA knockdown)
[7] = 2.5 µM, library screen: screen2, EWS-FLI1 expression: high (no doxycycline)
[8] = 2.5 µM, library screen: screen2, EWS-FLI1 expression: low (doxycycline-induced shRNA knockdown)
[9] = 0.103 µM, library screen: screen3, EWS-FLI1 expression: high (no doxycycline)
[10] = 0.103 µM, library screen: screen3, EWS-FLI1 expression: low (doxycycline-induced shRNA knockdown)
[11] = 0.308 µM, library screen: screen3, EWS-FLI1 expression: high (no doxycycline)
[12] = 0.308 µM, library screen: screen3, EWS-FLI1 expression: low (doxycycline-induced shRNA knockdown)
[13] = 0.926 µM, library screen: screen3, EWS-FLI1 expression: high (no doxycycline)
[14] = 0.926 µM, library screen: screen3, EWS-FLI1 expression: low (doxycycline-induced shRNA knockdown)
[15] = 2.8 µM, library screen: screen3, EWS-FLI1 expression: high (no doxycycline)
[16] = 2.8 µM, library screen: screen3, EWS-FLI1 expression: low (doxycycline-induced shRNA knockdown)
[17] = 8.3 µM, library screen: screen3, EWS-FLI1 expression: high (no doxycycline)
[18] = 8.3 µM, library screen: screen3, EWS-FLI1 expression: low (doxycycline-induced shRNA knockdown)
[19] = 25 µM, library screen: screen3, EWS-FLI1 expression: high (no doxycycline)
[20] = 25 µM, library screen: screen3, EWS-FLI1 expression: low (doxycycline-induced shRNA knockdown)

Measured: cell viability (log2)

CC(=O)N[C@@H]1[C@@H](O)[C@H](O)[C@@H](CO)O[C@H]1O
inactive: [1] 0.0385 | [2] 0.0648 | [3] 0.0809 | [4] 0.0429

CC(C)CC1NC(=O)C(Cc2ccccc2)NC(=O)C(CCN)NC(=O)C(NC(=O)C(CCN)NC(=O)C(CCO)NC(=O)C(CCN)NC=O)CCNC(=O)C(CCO)NC(=O)C(CCN)NC(=O)C(CCN)NC1=O.COc1cc(Cc2cnc(N)nc2N)cc(OC)c1OC (stereo not drawn)
inactive: [1] 0.0686 | [2] 0.0873 | [3] 0.182 | [4] 0.054

Cc1ccccc1N1CCN(S(=O)(=O)C[C@]23CCC(CC2NC(=O)[C@@H](N)CCS(C)(=O)=O)C3(C)C)CC1 (stereo partly drawn)
inactive: [5] 0.163 | [6] 0.172 | [7] 0.18 | [8] 0.0913

CC(C)=CCCC1(C)C=Cc2c(O)c3c(c(CC=C(C)C)c2O1)OC12C(=CCCC1C(C)(C)OC2(CC=C(C)C(=O)O)C(=O)O)C3=O (stereo not drawn)
inactive: [1] 0.0468 | [2] -0.0618 | [3] 0.121 | [4] 0.0265

CN(C)C(=O)/N=N/C(=O)N(C)C
inactive: [5] 0.0755 | [6] 0.0201 | [7] 0.21 | [8] 0.117

COc1ccc(Cl)cc1C(=O)NCCc1ccc(S(=O)(=O)NC(=O)NC2CCCCC2)cc1
inactive: [9] 0.115 | [10] 0.0621 | [1] 0.0607 | [2] 0.0399 | [5] 0.171 | [6] 0.0382 | [11] 0.175 | [12] 0.0954 | [13] 0.104 | [14] 0.103 | [3] 0.0749 | [4] 0.0806 | [7] 0.0699 | [8] 0.0189 | [15] 0.125 | [16] 0.0778 | [17] 0.113 | [18] 0.0685 | [19] 0.0907 | [20] 0.0579

CCC1=C(C)CN(C(=O)NCCc2ccc(S(=O)(=O)NC(=O)NC3CCC(C)CC3)cc2)C1=O (stereo not drawn)
active: [19] -0.481 | [20] -0.408
inactive: [9] 0.065 | [10] 0.0619 | [11] -0.018 | [12] 0.0454 | [13] -0.0554 | [14] -0.00949 | [15] 0.0264 | [16] -0.0201 | [17] -0.0146 | [18] -0.0784

Cc1cnc(C(=O)NCCc2ccc(S(=O)(=O)NC(=O)NC3CCCCC3)cc2)cn1
inactive: [9] 0.103 | [10] 0.0573 | [5] 0.139 | [6] -0.00978 | [11] 0.195 | [12] 0.0857 | [13] 0.143 | [14] 0.063 | [7] 0.155 | [8] 0.035 | [15] 0.0953 | [16] 0.0849 | [17] 0.13 | [18] 0.0833 | [19] 0.172 | [20] 0.135

CC1(C)[C@@H](O[C@@H]2O[C@H](C(=O)O)[C@@H](O)[C@H](O)[C@H]2O[C@@H]2O[C@H](C(=O)O)[C@@H](O)[C@H](O)[C@H]2O)CC[C@]2(C)[C@H]3C(=O)C=C4[C@@H]5C[C@@](C)(C(=O)O)CC[C@]5(C)CC[C@@]4(C)[C@]3(C)CC[C@@H]12
inactive: [1] 0.061 | [2] 0.0758 | [3] 0.126 | [4] 0.123

NC[C@@H]1O[C@H](O[C@@H]2[C@@H](CO)OC(O[C@H]3C(O[C@H]4O[C@H](CO)[C@@H](O)[C@H](O)[C@H]4N)[C@@H](N)C[C@@H](N)[C@@H]3O)[C@@H]2O)[C@H](N)[C@@H](O)[C@@H]1O (stereo partly drawn)
inactive: [1] 0.0774 | [2] 0.116 | [5] 0.171 | [6] 0.0601 | [3] 0.0937 | [4] 0.0802 | [7] 0.19 | [8] 0.0499

COc1ccc(OC)c(CN2CCN(Cc3ccc(F)cc3)CC2)c1
inactive: [1] 0.102 | [2] 0.0528 | [3] 0.106 | [4] -0.00941

CN1CCN(CCOc2cc(OC3CCOCC3)c3c(Nc4c(Cl)ccc5c4OCO5)ncnc3c2)CC1
active: [17] -0.339 | [18] -0.15 | [19] -0.476 | [20] -0.808
inactive: [9] 0.0216 | [10] 0.122 | [11] -0.0387 | [12] 0.0239 | [13] -0.075 | [14] 0.0267 | [15] -0.153 | [16] -0.0864

C[C@@H]1O[C@H](OC[C@H]2O[C@@H](Oc3c(-c4ccc(O)c(O)c4)oc4cc(O)cc(O)c4c3=O)[C@H](O)[C@@H](O)[C@@H]2O)[C@H](O)[C@H](O)[C@H]1O
inactive: [1] -0.0111 | [2] 0.0513 | [3] 0.125 | [4] 0.094

C[C@H](CCC(=O)O)[C@H]1CC[C@H]2[C@@H]3C(O)CC4=CC(=O)CC[C@]4(C)[C@H]3CC[C@]12C (stereo partly drawn)
inactive: [1] 0.0418 | [2] -0.00533 | [3] 0.162 | [4] -0.0526

C[n+]1c2cc(N)ccc2cc2ccc(N)cc21
active: [7] -0.404 | 25 µM, library screen: screen2, EWS-FLI1 expression: high (no doxycycline) -4.23 | 25 µM, library screen: screen2, EWS-FLI1 expression: low (doxycycline-induced shRNA knockdown) -2.18
inactive: 0.025 µM, library screen: screen2, EWS-FLI1 expression: high (no doxycycline) 0.0847 | 0.025 µM, library screen: screen2, EWS-FLI1 expression: low (doxycycline-induced shRNA knockdown) 0.099 | [1] 0.0872 | [2] 0.141 | [5] 0.0533 | [6] 0.0413 | [3] 0.0728 | [4] 0.101 | [8] -0.0252

CCCCN1CCC(COC(=O)c2cc(Cl)c(N)c3c2OCCO3)CC1
active: [5] -0.151
inactive: [6] -0.0248 | [7] 0.148 | [8] 0.108

CC[C@H](/C=C/[C@@H](C)[C@H]1CC[C@H]2[C@@H]3CCC4=CC(=O)CC[C@]4(C)[C@H]3CC[C@]12C)C(C)C
inactive: [1] 0.0678 | [2] 0.0569 | [3] 0.0668 | [4] -0.0817

COC(=O)[C@H]1[C@H]2C[C@H]3c4[nH]c5cc(OC)ccc5c4CCN3C[C@H]2C[C@@H](OC(=O)c2cc(OC)c(OC)c(OC)c2)[C@@H]1OC
inactive: [1] 0.121 | [2] 0.17 | [3] 0.195 | [4] 0.313
